# The campaign covered roughly 5,500 compounds. About 2,000 (36%) were called active. Another 18% or so got no clear call; they are omitted. The list shows a part of the results. Unmarked numbers belong to inactive results. Cut-off read from the data, not from the text of the source: active = normalized growth mostly below about 0.91 (no sharp cut-off); inconclusive = no clear call, values can overlap the other calls; inactive = mostly above about 0.92.
# Test: chemical genetic growth profiling, strain panel (AID 1159580);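 note: tested at 20 µM; growth read once vehicle control cultures reached saturation at 30 °C; 1 = growth at the plate median or of vehicle wells; lower values mean less growth of the strain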
# Conditions: growth OD
smiles,measurement,setting,value
COc1ccc2c(c1)OC[C@@H](Cc1ccc(OC)c(OC)c1)[C@H]2O,normalized growth,"S. cerevisiae deletion strains, locus YJR066W, strain TOR1, active compounds read low",0.913
same,normalized growth,"S. cerevisiae deletion strains, locus YKL009W, strain mrt4, active compounds read low",0.954
same,normalized growth,"S. cerevisiae deletion strains, locus YKL068W, active compounds read low",0.973
same,normalized growth,"S. cerevisiae deletion strains, locus YKL085W, strain MDH1 (second series), active compounds read low",0.976
same,normalized growth,"S. cerevisiae deletion strains, locus YKL085W, strain MDH1, active compounds read low",0.976
same,normalized growth,"S. cerevisiae deletion strains, locus YKL160W, strain elf1, active compounds read low",1.01
same,normalized growth,"S. cerevisiae deletion strains, locus YKL190W, strain CNB1, active compounds read low",0.997
same,normalized growth,"S. cerevisiae deletion strains, locus YKR001C, strain vps1, active compounds read low",0.84 (active)
same,normalized growth,"S. cerevisiae deletion strains, locus YKR026C, strain gcn3, active compounds read low",1
same,normalized growth,"S. cerevisiae deletion strains, locus YKR091W, strain srl3, active compounds read low",1
same,normalized growth,"S. cerevisiae deletion strains, locus YLL001W, strain dnm1, active compounds read low",0.979
same,normalized growth,"S. cerevisiae deletion strains, locus YLL026W, active compounds read low",0.996
same,normalized growth,"S. cerevisiae deletion strains, locus YLL041C, strain sdh2, active compounds read low",1
same,normalized growth,"S. cerevisiae deletion strains, locus YLR027C, strain aat2, active compounds read low",1.01
same,normalized growth,"S. cerevisiae deletion strains, locus YLR039C, strain RIC1, active compounds read low",0.675 (active)
same,normalized growth,"S. cerevisiae deletion strains, locus YLR058C, strain SHM2, active compounds read low",1
same,normalized growth,"S. cerevisiae deletion strains, locus YLR102C, strain apc9, active compounds read low",0.981
same,normalized growth,"S. cerevisiae deletion strains, locus YLR113W, strain HOG1, active compounds read low",0.871
same,normalized growth,"S. cerevisiae deletion strains, locus YLR221C, strain rsa3, active compounds read low",1.01
same,normalized growth,"S. cerevisiae deletion strains, locus YLR258W, strain gsy2, active compounds read low",0.994
same,normalized growth,"S. cerevisiae deletion strains, locus YLR262C, strain YPT6 (second series), active compounds read low",0.755 (active)
same,normalized growth,"S. cerevisiae deletion strains, locus YLR262C, strain YPT6, active compounds read low",0.641
same,normalized growth,"S. cerevisiae deletion strains, locus YLR268W, strain sec22, active compounds read low",0.997
same,normalized growth,"S. cerevisiae deletion strains, locus YLR320W, strain mms22, active compounds read low",1.01
same,normalized growth,"S. cerevisiae deletion strains, locus YLR330W, strain CHS5, active compounds read low",0.984
same,normalized growth,"S. cerevisiae deletion strains, locus YLR342W, strain FKS1 (second series), active compounds read low",1.02
same,normalized growth,"S. cerevisiae deletion strains, locus YLR342W, strain FKS1, active compounds read low",1
same,normalized growth,"S. cerevisiae deletion strains, locus YLR357W, strain rsc2, active compounds read low",1.01
same,normalized growth,"S. cerevisiae deletion strains, locus YLR370C, strain arc18, active compounds read low",1
same,normalized growth,"S. cerevisiae deletion strains, locus YLR371W, strain rom2, active compounds read low",0.96
same,normalized growth,"S. cerevisiae deletion strains, locus YLR384C, strain iki3, active compounds read low",1.01
same,normalized growth,"S. cerevisiae deletion strains, locus YLR418C, strain cdc73, active compounds read low",1.04
same,normalized growth,"S. cerevisiae deletion strains, locus YML016C, strain PPZ1, active compounds read low",1
same,normalized growth,"S. cerevisiae deletion strains, locus YML032C, strain rad52, active compounds read low",0.975
same,normalized growth,"S. cerevisiae deletion strains, locus YML120C, strain ndi1, active compounds read low",1
same,normalized growth,"S. cerevisiae deletion strains, locus YML124C, strain tub3, active compounds read low",0.976
same,normalized growth,"S. cerevisiae deletion strains, locus YMR058W, strain fet3, active compounds read low",1.02
same,normalized growth,"S. cerevisiae deletion strains, locus YMR078C, strain ctf18, active compounds read low",0.977
same,normalized growth,"S. cerevisiae deletion strains, locus YMR125W, strain sto1, active compounds read low",1.01
same,normalized growth,"S. cerevisiae deletion strains, locus YMR129W, active compounds read low",1.01
same,normalized growth,"S. cerevisiae deletion strains, locus YMR205C, strain PFK2, active compounds read low",0.966
same,normalized growth,"S. cerevisiae deletion strains, locus YMR223W, strain ubp8, active compounds read low",0.976
same,normalized growth,"S. cerevisiae deletion strains, locus YMR231W, strain pep5, active compounds read low",0.981
same,normalized growth,"S. cerevisiae deletion strains, locus YMR307W, strain GAS1, active compounds read low",1.11
same,normalized growth,"S. cerevisiae deletion strains, locus YNL067W, strain RPL9B, active compounds read low",1.02
same,normalized growth,"S. cerevisiae deletion strains, locus YNL071W, strain lat1, active compounds read low",1
same,normalized growth,"S. cerevisiae deletion strains, locus YNL153C, strain GIM3, active compounds read low",1.03
same,normalized growth,"S. cerevisiae deletion strains, locus YNL183C, strain NPR1, active compounds read low",0.867
same,normalized growth,"S. cerevisiae deletion strains, locus YNL209W, strain ssb2, active compounds read low",1.02
same,normalized growth,"S. cerevisiae deletion strains, locus YNL233W, strain BNI4, active compounds read low",1.02
same,normalized growth,"S. cerevisiae deletion strains, locus YNL248C, strain rpa49, active compounds read low",1.01
same,normalized growth,"S. cerevisiae deletion strains, locus YNL250W, strain rad50, active compounds read low",0.962
same,normalized growth,"S. cerevisiae deletion strains, locus YNL271C, strain bni1, active compounds read low",0.977
same,normalized growth,"S. cerevisiae deletion strains, locus YNL298W, strain CLA4, active compounds read low",0.991
same,normalized growth,"S. cerevisiae deletion strains, locus YNL307C, strain MCK1, active compounds read low",0.971
same,normalized growth,"S. cerevisiae deletion strains, locus YNL322C, strain KRE1 (second series), active compounds read low",0.973
same,normalized growth,"S. cerevisiae deletion strains, locus YNR049C, strain mso1, active compounds read low",1.01
same,normalized growth,"S. cerevisiae deletion strains, locus YNR052C, strain pop2, active compounds read low",0.978
same,normalized growth,"S. cerevisiae deletion strains, locus YOL012C, strain htz1",1.24
same,normalized growth,"S. cerevisiae deletion strains, locus YOL147C, strain pex11, active compounds read low",0.983
same,normalized growth,"S. cerevisiae deletion strains, locus YOR001W, strain rrp6, active compounds read low",1.03
same,normalized growth,"S. cerevisiae deletion strains, locus YOR061W, strain CKA2, active compounds read low",0.999
same,normalized growth,"S. cerevisiae deletion strains, locus YOR069W, strain VPS5, active compounds read low",0.995
same,normalized growth,"S. cerevisiae deletion strains, locus YOR070C, strain gyp1, active compounds read low",1
same,normalized growth,"S. cerevisiae deletion strains, locus YOR080W, strain dia2, active compounds read low",1.01
same,normalized growth,"S. cerevisiae deletion strains, locus YOR083W, strain WHI5, active compounds read low",0.997
same,normalized growth,"S. cerevisiae deletion strains, locus YOR106W, strain vam3, active compounds read low",0.99
same,normalized growth,"S. cerevisiae deletion strains, locus YOR136W, strain idh2, active compounds read low",0.986
same,normalized growth,"S. cerevisiae deletion strains, locus YOR144C, strain elg1, active compounds read low",0.995
same,normalized growth,"S. cerevisiae deletion strains, locus YOR184W, strain ser1, active compounds read low",0.964
same,normalized growth,"S. cerevisiae deletion strains, locus YOR231W, strain MKK1, active compounds read low",0.93
same,normalized growth,"S. cerevisiae deletion strains, locus YOR265W, strain rbl2, active compounds read low",1.01
same,normalized growth,"S. cerevisiae deletion strains, locus YOR270C, strain vph1, active compounds read low",1.01
same,normalized growth,"S. cerevisiae deletion strains, locus YOR290C, strain snf2, active compounds read low",0.987
same,normalized growth,"S. cerevisiae deletion strains, locus YOR316C, strain cot1, active compounds read low",0.969
same,normalized growth,"S. cerevisiae deletion strains, locus YPL051W, strain arl3, active compounds read low",0.997
same,normalized growth,"S. cerevisiae deletion strains, locus YPL078C, strain atp4, active compounds read low",1.02
same,normalized growth,"S. cerevisiae deletion strains, locus YPL106C, strain sse1, active compounds read low",1.03
same,normalized growth,"S. cerevisiae deletion strains, locus YPL240C, strain hsp82, active compounds read low",1.01
same,normalized growth,"S. cerevisiae deletion strains, locus YPL241C, strain CIN2, active compounds read low",1
same,normalized growth,"S. cerevisiae deletion strains, locus YPL256C, strain CLN2, active compounds read low",0.907
same,normalized growth,"S. cerevisiae deletion strains, locus YPR119W, strain clb2, active compounds read low",0.974
same,normalized growth,"S. cerevisiae deletion strains, locus YPR141C, strain kar3, active compounds read low",0.979
same,normalized growth,"S. cerevisiae deletion strains, locus YPR163C, strain tif3, active compounds read low",0.974
same,normalized growth,"S. cerevisiae deletion strains, locus YPR167C, strain met16, active compounds read low",0.959
same,normalized growth,"S. cerevisiae deletion strains, strain wtn01, active compounds read low",0.97
same,normalized growth,"S. cerevisiae strains, strain wild type, active compounds read low",0.995
